# High-throughput results from PubChem.
# ssDAF12 agonist: S. stercoralis DAF-12 nuclear receptor activators, primary screen, cell-based, luminescence, HEK293, GRIP1 co-expression, lit1-tk-luc; HEK293 ssDAF-12/GRIP1 lit1-tk-luc reporter; % of 3 µM dafachronic acid response; activation, % at 6.8 µM; 370,000 compounds, 1% hits; AID 652126, 2013;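 active = activation above the mean over all tested compounds plus 3 SD, cut at about 0.9% in these data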;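 also: 0% = DMSO-only wells and 100% = 3 µM delta7-dafachronic acid wells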
# hgDAF-12 ag: H. glycines DAF-12 receptor agonists, primary screen, cell-based, luminescence, HEK293, GAL4 fusion, UAS-luciferase | Nuclear hormone receptor DAF-12 (Heterodera glycines), GAL4 fusion | HEK293 GAL4-hgDAF12 UAS-luciferase reporter, agonist luminescence; normalized to butyrate control | activation, % at 6.8 µM | 370,000 compounds, 1.8% hits;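 active = activation above a cutoff set at the mean of all screened compounds plus 3 SD, cut at about 10% in these data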;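 also: 0% = DMSO wells and 100% = sodium butyrate wells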
# hcDAF12 agonist: H. contortus DAF-12 nuclear receptor activators, primary screen, cell-based, luminescence, HEK293, lit1-tk-luc reporter; activation, % at 6.8 µM; 370,000 compounds, 1.4% hits; AID 652067, 2013; HEK293 hcDAF-12 lit1-tk-luc reporter; 0% DMSO, 100% Δ7-dafachronic acid;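 active = activation above the mean of all tested compounds plus 3 SD, cut at about 5.5% in these data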;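 also: 100% = response to 3 µM Δ7-dafachronic acid high control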
# SMARCA2 activ: SMARCA2 (BRM) function activators, primary screen, cell-based, luminescence, high throughput | 370,000 compounds, 1% hits | activation, % at 9.1 µM | MG213 cells, MMTV-luciferase reporter, dexamethasone, overnight; in the data active = activation above about 7.8%;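 also: 0% = vehicle wells and 100% = reference activator wells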
# DAX1 inh-1: DAX1 (NR0B1) inhibitors on StAR promoter, primary screen, cell-based, luminescence, SF-1 (NR5A1), full-length DAX-1; HEK293T StAR-luciferase reporter, SF-1/DAX-1 repression relief; inhibition, % at 6.8 µM; 370,000 compounds, 1.1% hits; AID 652010, 2013;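 active = inhibition above the mean over all tested compounds plus 3 SD, cut at about 3.6% in these data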;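 also: 0% = DAX-1 cells with DMSO and 100% = cells lacking DAX-1 with DMSO; higher inhibition means more luminescence from relief of DAX-1 repression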
# DAX1 inh-2: DAX1 (NR0B1) inhibitors, primary screen, cell-based, HEK293, Gal4-DAX1, luciferase luminescence | HEK293 Gal4-DAX1 luciferase reporter | inhibition, % at 6.75 µM | 340,000 compounds, 0.99% hits;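 active = inhibition above the mean over all tested compounds plus 3 SD, cut at about 4.2% in these data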;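 also: 0% = DAX1-transfected cells with DMSO and 100% = empty-vector control cells with DMSO; inhibition shows as a rise in luminescence from relieved DAX1 repression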
# Target sequence (P51843 207-470 limits assumed): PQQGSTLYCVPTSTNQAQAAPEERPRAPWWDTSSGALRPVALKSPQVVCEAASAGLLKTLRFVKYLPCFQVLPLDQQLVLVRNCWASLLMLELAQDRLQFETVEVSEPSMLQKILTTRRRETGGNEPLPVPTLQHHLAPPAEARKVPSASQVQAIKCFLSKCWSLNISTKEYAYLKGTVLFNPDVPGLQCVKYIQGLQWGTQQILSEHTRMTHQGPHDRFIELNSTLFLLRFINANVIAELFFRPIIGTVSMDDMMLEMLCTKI
# * hit, by the source's call; / = not tested or not shown. This is a sample that favours compounds with a hit; in the whole collection about 4.8% have one here.
SMILES,ssDAF12 agonist,hgDAF-12 ag,hcDAF12 agonist,SMARCA2 activ,DAX1 inh-1,DAX1 inh-2
NNC(=O)c1ccc(Oc2cc(Cl)cc(Cl)c2)o1,0.0,-0.5,-0.7,-0.1,0.4,4.3*
CCCCOCCCNC(=O)C[C@@H]1C[C@@]2(C(=O)OC)CC(C)(C)CC=C2N(CCc2ccc(OC)c(OC)c2)C1=O,-1.6,-1.5,-1.2,5.0,0.3,/
C/C(=N/NC(=O)CCc1ccccc1)c1ccc2c(c1)OCO2,-1.5,-1.4,-1.7,1.8,0.2,1.3
N#CCCN1CCN(S(=O)(=O)c2ccc(S(=O)(=O)NCc3ccccc3)cc2)CC1,-1.6,-1.3,0.1,0.1,1.8,5.4*
COc1ccc(NC(=S)Nc2cccc(Cl)c2Cl)cc1OC,0.0,-1.4,-0.1,3.8,-1.0,1.8
Clc1ccc(SCc2cn3ccccc3n2)cc1,-0.8,11.9*,2.0,6.7,1.2,1.6
O=C(NCc1ccco1)c1ccc(N2CCCC2=O)cc1,-1.1,-0.9,-1.1,6.6,0.3,-1.0
COC(=O)c1cc(OC)c(OC)cc1NC(=O)CSCc1c(C)noc1C,-0.5,-1.0,-1.8,-0.1,-1.8,0.6
CCOC(=O)C1(Cc2ccccc2C)CCCN(Cc2cn(C)nc2C)C1 (centres undefined),-0.6,-2.5,0.9,-2.1,0.6,6.1*
CC(C)(C)c1ccc(C(=O)NC(=S)N2CCCC2)cc1,1.8*,3.3,3.9,-0.2,0.7,0.9
O=C(c1ccccc1)c1ccc(C(=O)O)c(C(=O)O)c1,-1.3,0.7,-1.1,2.8,0.4,-1.2
COCCC(=O)N1CCC(Oc2ccc(C(=O)NCCSC)cc2)CC1,-1.2,-0.3,0.3,-2.5,-0.1,6.9*
COc1cc(/C=C/C(=O)O)cc(OC)c1,/,/,/,/,/,2.4
Cc1cccc(C(=O)NCC(=O)NNC(=O)c2ccccc2O)c1,0.2,-0.5,6.1*,0.4,0.2,3.6
Cc1cc(C)nc(Nc2n[nH]c(-c3ccc(N)cc3)n2)n1,-0.2,11.1*,3.2,5.6,3.5,1.3
O=C(NCc1cccs1)c1cccc2c(-c3ccc(F)c(F)c3)coc12,3.5*,-2.9,0.9,-1.9,-0.4,/
CCN(Cc1cc(=O)[nH]c2ccccc12)C(=O)c1ccc(C)cc1,1.8*,0.8,2.0,5.1,1.1,1.4
COC(=O)c1ccc(N2CCC(C)CC2)c(N)c1,-0.4,3.9,2.2,2.7,1.3,1.9
CCN(CC)c1ccc(/C=N/NC(=O)OC(C)(C)C)cc1,0.6,5.1,2.6,3.6,1.6,4.9*
Cc1ccc2nc(NC(=O)/C=C/c3ccc4c(c3)OCO4)sc2c1,-0.1,-2.6,-1.6,-1.4,0.5,0.9
Oc1ccccc1N=Cc1c(O)ccc2ccccc12,0.9,-2.6,5.9*,0.6,-0.8,-1.5
Cc1cc(-n2c(C)cc(C(=O)CN3C(=O)NC4(CCCC4)C3=O)c2C)no1,-1.6,2.2,-0.5,1.7,0.2,5.9*
COc1cc(C(=O)N/C(=C\c2cn(S(=O)(=O)N(C)C)c3ccccc23)C(=O)NCCCO)cc(OC)c1OC,-1.1,1.4,0.3,1.2,-0.3,0.8
O=C(Nc1ccccc1C(F)(F)F)c1cc(-c2ccccc2O)on1,-0.4,12.3*,0.0,2.2,2.1,2.5
CCOC(=O)N1CCN(C(=O)c2cc(COc3ccc(Cl)cc3OC)on2)CC1,-1.2,-3.0,-0.1,3.1,-0.1,-0.8
SMILES,ssDAF12 agonist,hgDAF-12 ag,hcDAF12 agonist,SMARCA2 activ,DAX1 inh-1,DAX1 inh-2
O=C1N/C(=C/c2ccsc2)C(=O)N1c1ccccc1,-0.7,11.8*,0.1,5.3,0.4,2.8
CCc1ccc(OCC(=O)N(C)C)c(Br)c1,-0.8,0.6,-1.9,-0.6,0.5,5.5*
Cc1nc2ccccc2c2c1CC(C(C)(Cl)Br)O2 (centres undefined),-2.9,0.4,-5.2,-8.8,-3.2,-5.2
CC(=O)Nc1ccc(S(=O)(=O)Nc2cccc(-n3cnnn3)c2)cc1,-1.0,-0.7,0.9,-2.4,0.2,0.9
Cc1cccnc1NC(=O)c1ccc2c(c1)OCCO2,0.0,4.9,1.9,0.9,2.9,1.1
C/C(Cc1ccccc1)=N\NC(=O)CNC(=O)c1ccccc1,-1.0,1.9,-0.5,-0.3,-0.2,-2.1
COc1ccc(C(=O)NNC(=S)NC(=O)c2ccc(OC)cc2)cc1,-0.6,2.8,0.3,-0.6,-0.7,0.7
O=C(c1ccccc1)c1ccc2ccccc2c1,-1.3,3.1,0.2,3.7,-1.4,5.3*
O=C(NCC(=O)N1CCN(c2ccccc2)CC1)c1ccc(Cl)cc1,-1.2,-2.9,-1.6,-2.1,0.2,4.9*
COC(=O)c1ccc(CSc2nc3c(c(=O)[nH]2)CCC3)cc1,-1.6,0.7,-0.3,-6.0,3.7*,/
Clc1ccccc1Cn1c(/C=C/c2ccco2)nc2ccccc21,-1.9,-3.0,-1.4,-0.3,-0.1,-0.5
O=C(Cc1nc(=O)c2ccccc2s1)Nc1ccccc1,0.4,10.9*,5.9*,6.3,3.3,2.9
COc1cccc(-c2nnc(SCc3nc4ccccc4s3)n2C)c1,0.3,1.7,5.3,1.9,0.7,0.6
Cc1ccc(C(=O)Nc2cccc(-c3ccc(N4CCOCC4)nn3)c2)cc1,-0.2,4.7,1.9,-1.1,4.5*,0.6
Cc1ccc(N/C=C/C(=O)c2ccc(C)cc2)cc1,-0.2,12.7*,1.9,7.0,2.9,3.0
